NR3A LBD binder: NR3A (human) ligand-binding domain modulation | NR3A LBD differential scanning fluorimetry, Tm shift; 0% = protein alone, 100% = glycine-bound protein | Tm shift relative to glycine control, % at 25 µM | hit rate 2.5% among 340,000;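 active = melting temperature shift of at least 10% of the positive control shift, at one fixed dose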
Rpn11 block: inhibitors of human proteasome Rpn11. AID 588493. inhibition, % at 20 µM. human 26S proteasome, Ub4-pepOG fluorescence polarization; 20S core pre-blocked with epoxomicin. O00487. hit rate 0.59% among 360,000;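 active = inhibition at 20 µM, scaled to each plate's controls, above about 33%, limit read from the data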
Target sequence (O00487 whole entry, looked up): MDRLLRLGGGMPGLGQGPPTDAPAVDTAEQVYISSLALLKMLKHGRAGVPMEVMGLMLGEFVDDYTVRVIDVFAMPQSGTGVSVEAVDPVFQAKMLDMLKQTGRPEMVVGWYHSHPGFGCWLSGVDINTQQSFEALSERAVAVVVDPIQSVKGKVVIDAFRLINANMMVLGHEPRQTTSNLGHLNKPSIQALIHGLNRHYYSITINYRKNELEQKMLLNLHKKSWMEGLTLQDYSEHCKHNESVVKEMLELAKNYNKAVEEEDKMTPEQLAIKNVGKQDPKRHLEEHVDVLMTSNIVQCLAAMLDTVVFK
ZTA DNA inh: blocks Epstein-Barr virus ZTA, an EBNA-1 counter-screen. P03206. ZTA-DNA binding, fluorescence polarization. inhibition, % at 11 µM. hit rate 0.15% among 320,000. AID 2234; in the data active = inhibition above about 33%
EBNA-1 inhibitor: blocks EBNA-1 binding to DNA. EBNA-1 DNA binding, fluorescence polarization. inhibition, % at 14.8 µM. hit rate 0.34% among 300,000. AID 1950; in the data active = inhibition above about 28%
TPT1 inhibitor: C. albicans TPT1 enzyme inhibition. inhibition, % at 5 µM. AID 1962. recombinant caTPT1, FP RNA substrate dephosphorylation. hit rate 0.81% among 300,000;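 active = inhibition above the mean of all tested compounds plus 3 SD, set per screening campaign, cut at about 24% in these data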;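 also: plate controls were DMSO alone for no effect and ferristatin control at 100 nM for full effect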
dFosB act: enhances mouse delta FosB homodimer DNA binding | P13346 | purified delta FosB, TAMRA-CDK5 oligo fluorescence polarization; percent of positive-control signal above neutral wells | activation, % at 25 µM | hit rate 0.99% among 340,000;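 active = mean activation above about 17%, with every replicate also reaching it, limit read from the data, passing the limit was not always enough; inconclusive = only one of the two conditions met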
Target sequence (P13346 whole entry, looked up): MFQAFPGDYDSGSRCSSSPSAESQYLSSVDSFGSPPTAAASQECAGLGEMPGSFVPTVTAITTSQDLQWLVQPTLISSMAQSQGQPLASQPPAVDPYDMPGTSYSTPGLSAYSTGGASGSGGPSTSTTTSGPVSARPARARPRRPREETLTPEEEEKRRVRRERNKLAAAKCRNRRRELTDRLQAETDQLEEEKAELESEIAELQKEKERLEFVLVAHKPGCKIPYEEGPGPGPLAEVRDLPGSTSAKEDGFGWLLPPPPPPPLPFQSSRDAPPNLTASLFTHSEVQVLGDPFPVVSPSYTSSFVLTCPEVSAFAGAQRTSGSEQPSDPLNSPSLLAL
* hit, by the source's call; ? = inconclusive; / = no result shown; + = active, no number. The list is not random: actives were taken first. Their share in the collection is about 4.5%.

SMILES | NR3A LBD binder | Rpn11 block | ZTA DNA inh | EBNA-1 inhibitor | TPT1 inhibitor | dFosB act
COc1cc2ccccc2cc1C(=O)Nc1nnc(-c2ccncc2)o1 | -1.7 | 0.0 | -5.7 | 4.7 | 0.2 | -6.7
CCN(CC)CCNC(=O)c1ccc(NC(=O)c2ccc(F)cc2F)cc1 | -11.2 | -3.6 | 14.0 | -7.3 | 1.2 | -4.2
O=C(COc1ccc(Cl)cc1Cl)NC(=S)Nc1ccccc1C(=O)O | / | / | 5.3 | -13.2 | -4.0 | /
COc1ccc(C(=O)Nc2ccc3ccccc3c2)c(OC)c1 | 17.9* | -3.7 | 1.4 | -12.8 | -3.4 | -10.4
COC(=O)C1=C(C(=O)OC)C2C(C)=CC(C)=CN2C(C(=O)OC)=C1C(=O)OC (stereo unspecified) | -6.7 | -10.9 | -6.7 | -4.8 | -3.0 | -8.1
O=C(Nc1ccc(OCc2ccccc2)cc1)c1ccccc1 | -6.8 | -2.6 | -7.1 | 13.0 | -1.0 | 1.9
COc1ccc(C(=O)Nc2ccc(S(=O)(=O)NC(C)(C)C)cc2)cc1[N+](=O)[O-] | 28.2* | -6.8 | -13.1 | -2.8 | 3.0 | -10.6
COc1c(Cl)cc(Cl)cc1/C=C/C(=O)c1ccc(NC(=O)c2cccs2)cc1 | 29.5* | 11.6 | -0.1 | -12.1 | 4.1 | 5.4
COc1c2occc2c(OC)c2c(=O)cc(C(F)(F)C(F)(F)F)oc12 | 0.8 | -8.5 | 5.5 | 16.1 | 0.1 | 4.6
COc1cc(OC)cc(N(C(=O)c2ccco2)C(C(=O)NC2CCCC2)c2ccc(N(C)C)cc2)c1 (stereo unspecified) | 2.5 | -2.6 | -2.3 | -1.7 | 2.0 | -4.3
CCn1c(COc2ccccc2C)nnc1SCC(=O)Nc1ccc2c(c1)OCCO2 | 0.2 | 4.4 | / | / | / | -2.3
O=C(N/N=C/c1c[nH]c2ccc(Br)cc12)c1ccccn1 | 10.2* | -7.3 | 6.5 | 2.0 | 0.3 | -7.4
N#CC1=C(N)SC(N)=C(C#N)C1CCC1CCCCC1 | / | / | -3.5 | 3.8 | 110.1* | /
Cc1sc2ncnc(OCC(=O)NCc3cccs3)c2c1C | -1.4 | 2.4 | -0.8 | -4.8 | -6.1 | 2.3
COc1ccc(/C=N/NC(=S)N[C@H]2CC3CCC2C3)cc1 (stereo partly specified) | 25.5* | -1.0 | -6.7 | -9.5 | -5.3 | -1.4
Cc1ccc(NS(=O)(=O)c2ccc(NC(=O)c3cccs3)cc2)c(C)c1 | 29.3* | -7.4 | 3.4 | 9.0 | -3.4 | -2.1
COc1cc(Nc2ccccn2)cc(C(=O)Nc2cccc(C(F)(F)F)c2)c1 | 20.7* | -3.9 | 2.2 | 6.3 | 3.7 | 8.0
CN(C)S(=O)(=O)c1cccc(NC(=S)Nc2cc(Cl)cc(Cl)c2)c1 | 11.3* | -5.4 | 15.5 | 12.1 | -0.3 | -1.5
CS(=O)(=O)c1ccc2nc(NC(=O)CCN3C(=O)c4ccccc4C3=O)sc2c1 | 3.7 | 3.8 | -4.2 | 1.8 | -2.3 | 7.9
CC(=O)C1=C(C)NC(SCC(=O)Nc2nc3ccccc3s2)=C(C#N)C1c1ccc(Cl)cc1 (stereo unspecified) | 11.9* | 10.6 | 0.7 | 7.2 | 1.1 | 10.3
CN(C)C(CNC(=O)c1cccc(S(=O)(=O)NCc2ccccc2)c1)c1ccco1 (stereo unspecified) | -0.4 | 2.8 | -15.7 | -6.0 | 1.1 | 1.0
COc1cc(/C=N/NC(N)=S)ccc1OC(=O)c1ccc(C)cc1 | 25.9* | 2.9 | -17.4 | -2.2 | -8.0 | 2.6
O=C(C[C@@H]1C/C=C\C[C@@H](Cc2ccc(F)cc2)C(=O)OC[C@@H]2CCCN2C1=O)NCCO | -4.4 | 3.9 | / | / | / | -6.7
O=C(Nc1ccc(O)cc1)c1c(O)c2c([nH]c1=O)CCCC2 | 15.1* | -3.4 | / | / | / | -0.3
CCCCCCn1c(-c2ccco2)nc2oc3cc(OC)ccc3c(=O)c2c1=O | 32.7* | 5.3 | -1.9 | -1.3 | 4.3 | -25.9
SMILES | NR3A LBD binder | Rpn11 block | ZTA DNA inh | EBNA-1 inhibitor | TPT1 inhibitor | dFosB act
COc1ccc(NC(=O)c2ccc(NC(=O)CSc3nc(N)cc(=O)[nH]3)cc2)cc1 | 11.0* | -1.8 | -8.0 | / | / | 4.3
O=C(C1=C[C@H](c2ccc(Br)cc2)C[C@H](OCCCCO)O1)N1CCN(Cc2ccccc2)CC1 | -5.2 | 3.5 | -19.6 | -2.1 | -2.2 | -3.7
CCOC(=O)c1c(NC(=O)c2cc3n(n2)C(C(F)(F)F)CC(c2ccccc2)N3)sc(C)c1C (stereo unspecified) | 18.0* | 2.8 | 17.8 | 8.1 | 1.8 | -4.0
O=C(Nc1ccc(Cl)cc1)c1nc[nH]c1C(=O)NCCCCNC(=O)c1[nH]cnc1C(=O)Nc1ccc(Cl)cc1 | 25.9* | 1.9 | / | / | / | -9.5
Cc1ccc(SCCC(=O)OC(C(=O)NC(N)=O)C(C)C)cc1 (stereo unspecified) | -0.5 | -0.6 | 2.1 | -3.1 | -0.8 | -2.2
Cc1ccc(C)c(N2CCN(C(=O)CCc3nc(-c4cccc(Cl)c4)no3)CC2)c1 | 16.8* | -0.5 | / | / | / | -10.8
Cc1ccc(N)c([N+](=O)[O-])c1 | 1.6 | 5.8 | -1.5 | / | / | 2.8
COc1ccc(NC(=O)c2ccc(S(=O)(=O)N3CCCC3)cc2)cc1OC | -0.3 | -8.4 | -5.0 | / | / | -7.6
CC(OC(=O)c1c2c(nc3ccccc13)/C(=C\c1ccc3c(c1)OCO3)CCC2)C(=O)Nc1ccc(S(N)(=O)=O)cc1 (stereo unspecified) | 21.9* | -211.0 | / | / | / | 0.9
CCOc1ccc(C(=O)NCc2ccccc2)cc1Br | 11.8* | -7.5 | -0.8 | 1.7 | -0.8 | -6.7
COc1ccccc1Oc1ccc(NC(=O)c2ccc(Cl)cc2)cc1 | -6.8 | 0.7 | -4.4 | 17.6 | 1.2 | -1.1
Nn1c(SCC(=O)Nc2ccc(OC(F)F)cc2)nnc1-c1ccco1 | 1.6 | 4.5 | -8.1 | -11.9 | 1.0 | 3.7
CN(CC(=O)Nc1cccc(F)c1)C(=O)c1cccc2ccccc12 | -2.2 | 4.8 | 1.4 | / | / | -3.2
O=C(Nc1cccc(-c2nc3ccccc3s2)c1)c1cccs1 | 11.8* | -4.2 | -4.7 | 8.2 | -3.0 | -25.1
CC(O)(c1cccnc1)c1nc(/C=C/c2ccccc2)cs1 (stereo unspecified) | / | -0.3 | / | / | / | /
Cc1ccccc1NC(=O)COC(=O)c1ccc2c(c1)OCCO2 | -0.9 | -18.3 | / | / | / | 15.8
CC1(C)CC(=O)C(C=Nc2ccc(N)cc2)=C(O)C1 | 1.2 | 5.6 | -3.4 | -1.4 | -3.7 | -6.0
O=[N+]([O-])c1ccc(Nc2ccccc2F)nc1 | 26.8* | -0.5 | -11.1 | -6.4 | 2.0 | 4.1
CCCc1c(C(=O)N/N=C/c2cccs2)nnn1-c1nonc1N | 17.2* | -4.5 | -9.5 | 8.1 | -1.9 | -1.4
CC1=NN(c2ccc(Cl)cc2)C(=O)/C1=C\c1cccn1-c1ccc(S(N)(=O)=O)cc1 | 21.9* | 0.8 | 8.2 | -5.3 | 1.1 | 2.4
Cc1cccn2c(=O)nc(SCC(=O)NC3CCCCC3)nc12 | -0.8 | -0.1 | -6.6 | 0.4 | -1.5 | -4.7
Cn1c(=O)c2ncn(CC(=O)Nc3cccc(-c4nc5ccccc5s4)c3)c2n(C)c1=O | -3.7 | 2.6 | 9.3 | -14.0 | 2.8 | 78.3*
O=C(COC(=O)CCSc1ccc(Cl)cc1)NCCc1ccccc1 | 16.1* | -1.3 | 4.3 | 6.5 | -5.6 | -6.0
NC(N)=N/N=C/c1ccc(OCc2ccccc2)c(OCc2ccccc2)c1 | -0.7 | 15.9 | -12.4 | -9.3 | -1.4 | -311.0
Cc1ccccc1C(=O)N(C)c1ccccc1C(=O)NCc1ccccc1 | -0.3 | -9.0 | 6.1 | -0.9 | 1.0 | -1.6
COc1ccccc1C(=O)N(CCN(C)C)c1nc2cc(C)cc(C)c2s1 | -1.3 | 1.9 | -11.6 | -2.0 | -3.4 | -0.8

Compound activity as filed in PubChem.
